GDH-TPI counter-1: counter-screen for M. tuberculosis FBA inhibitors: GDH-TPI coupled enzymes | 360,000 tested, 1.2% active | inhibition, % at 4.8 µM | GDH-TPI coupled enzyme counterscreen, NADH absorbance;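 note: 0% = DMSO wells and 100% = wells lacking the enzyme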
RecA intein inh: blocks M. tuberculosis RecA intein splicing; cell-free RecA intein splicing, fluorescence; inhibition, % (no concentration beside the values); 290,000 tested, 0.75% active; AID 2221; in the data active = inhibition above about 30%;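 note: 0% = vehicle wells and 100% = reference inhibitor control wells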
VHR inh abs: inhibitors of human VHR1 phosphatase (DUSP3) | P51452 | recombinant VHR phosphatase, pNPP absorbance | inhibition, % at 13.3 µM | 290,000 tested, 0.52% active | AID 1654; in the data active = inhibition above about 50%
Target sequence (P51452 whole entry, looked up): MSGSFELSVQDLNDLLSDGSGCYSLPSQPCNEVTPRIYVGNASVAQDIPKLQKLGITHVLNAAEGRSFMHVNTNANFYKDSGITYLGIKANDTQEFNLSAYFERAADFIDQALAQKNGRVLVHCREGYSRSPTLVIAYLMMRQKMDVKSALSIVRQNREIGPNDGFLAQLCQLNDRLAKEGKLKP
Mtb FBA inh: Mtb fructose-bisphosphate aldolase inhibition | AID 588726 | purified M. tuberculosis FBA, fluorescence read-out | inhibition, % at 1 µM | 360,000 tested, 2.3% active | P9WQA3; in the data active = inhibition above about 27%;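 note: 0% = vehicle and 100% = reference inhibitor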
Target sequence (P9WQA3 whole entry, looked up): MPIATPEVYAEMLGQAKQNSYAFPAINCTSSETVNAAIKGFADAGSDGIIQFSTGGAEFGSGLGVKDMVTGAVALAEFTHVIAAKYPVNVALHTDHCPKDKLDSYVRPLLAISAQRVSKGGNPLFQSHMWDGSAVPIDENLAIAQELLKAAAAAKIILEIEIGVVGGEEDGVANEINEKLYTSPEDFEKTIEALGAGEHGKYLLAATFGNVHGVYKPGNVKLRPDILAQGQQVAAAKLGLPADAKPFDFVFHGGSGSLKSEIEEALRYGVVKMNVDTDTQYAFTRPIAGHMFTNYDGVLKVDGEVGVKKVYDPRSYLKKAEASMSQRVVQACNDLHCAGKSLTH
SARS 3CLpro inh: SARS-CoV 3CLpro protease inhibition; 290,000 tested, 0.14% active; inhibition, % at 6 µM; recombinant SARS-CoV 3CLpro, quenched FRET peptide cleavage; in the data active = inhibition above about 12%
CCHF vOTU inh: CCHFV vOTU protease inhibition; Pep-AMC fluorescence; inhibition, % at 11.5 µM; 370,000 tested, 0.55% active; AID 651958; note: 0% = vehicle wells with enzyme and 100% = no enzyme wells
Mtb FBA confirm: confirmation of M. tuberculosis fructose-bisphosphate aldolase inhibitors; AID 651616; inhibition, % at 1 µM; purified M. tuberculosis FBA, fluorescence read-out; shares compounds with Mtb FBA inh; 5,600 tested, 78% active; in the data active = inhibition above about 27%;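 note: 0% = vehicle wells and 100% = reference inhibitor wells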
GDH-TPI counter-2: inhibits GDH-TPI coupling enzymes, flagging Mtb FBA hits; AID 652141; shares compounds with Mtb FBA inh; inhibition, % at 1 µM; GDH-TPI coupled enzyme counterscreen, fluorescence; 5,600 tested, 81% active; in the data active = inhibition above about 10%
GDH-TPI DR: GDH-TPI dose response counter-screen for Mtb FBA. shares compounds with Mtb FBA inh. GDH-TPI coupled enzyme assay, fluorescence, artifact counterscreen. IC50, µM. 170 tested, 79% active; call rule not given here
Active calls of the source: *; . = not tested or not shown; + = active, no number. Shown are actives, neighbours in structure and some others; about 4.7% of the full set was active somewhere. Cut-off read from the data, not from the text of the source, unless noted: active = inhibition above about 30%; inactive = the rest.

SMILES	GDH-TPI counter-1	RecA intein inh	VHR inh abs	Mtb FBA inh	SARS 3CLpro inh	CCHF vOTU inh	Mtb FBA confirm	GDH-TPI counter-2	others
CC1OC(OC2C(Oc3c(-c4ccc(O)cc4)oc4cc(O)cc(O)c4c3=O)OC(COC3O[C@@H](C)[C@H](O)[C@@H](O)C3O)C(O)C2O)C(O)C(O)C1O (stereo partly specified)	21.6	-1.9	.	-0.6	.	2.2	.	.
Cn1ccc2c(-c3ccc(C(N)=O)cc3)cc3c(c21)C1CCC3O1 (stereo unspecified)	.	.	.	6.6	.	10.7	.	.
CCOC(=O)c1nncc(-c2ccccc2)n1	4.3	.	.	-0.6	.	8.7	.	.
COc1ccc(Cl)cc1CC1(C)C(=O)Nc2c(Cl)cccc21 (stereo unspecified)	9.7	.	.	2.1	.	22.6	.	.
CCOC(=O)C[C@@H]1OC[C@H](CO)N1S(=O)(=O)c1ccc(C)cc1	.	.	.	.	.	8.0	.	.
CC(C)C1C(C#N)=C(N)Oc2n[nH]c(-c3ccccc3)c21 (stereo unspecified)	1.0	7.7	-0.2	0.3	2.5	16.9	.	.
S=c1[nH]nc(-c2cccnc2)n1/N=C/c1ccccc1	8.1	3.0	29.4	5.7	-1.3	19.2	.	.
O=C(OCC(=O)N(Cc1ccccc1)Cc1ccccc1)c1ccccc1NCCO	9.3	-1.7	.	95.2*	.	-74.2	4.5	-2.4
COc1cc(F)ccc1-c1cc(C(=O)Nc2cc(OC)c(OC)c(OC)c2)[nH]n1	10.1	.	.	0.7	.	6.1	.	.
Cc1ccc(S(=O)(=O)c2cc3ccccc3nc2N)cc1	0.6	-2.6	18.8	36.4*	3.0	-58.4	+	193.3*
CN1CCN(c2oc(-c3ccc([N+](=O)[O-])cc3)nc2C#N)CC1	13.2	3.0	7.4	-1.0	2.4	-5.2	.	.
Cc1ccc(S(=O)(=O)N(C)[C@H]2C[C@H]3c4[nH]c5c(-c6ccccc6)cccc5c4CCN3C(=O)[C@H]2[C@H](C)O)cc1	.	.	.	.	.	-61.9	.	.
CCc1ccc(Nc2ncc3c(n2)CC(C)(C)CC3=O)cc1	17.0	.	0.0	34.6*	2.7	-3.9	+	172.4*
CCCCNC(=O)N(O)C1N(/N=C/c2ccccc2F)C(=S)SC1(C)C (stereo unspecified)	10.2	-13.9	17.2	1.1	-5.9	-2.4	.	.
O=C(COc1cccc(C(F)(F)F)c1)NNC(=O)c1ccc(=O)[nH]c1	12.5	.	.	-0.6	.	1.2	.	.
Cn1c(NCCCO)nc2c(c1=O)C1(CCCCC1)Cc1ccccc1-2	15.2	.	-9.1	65.5*	1.6	-71.3	121.9*	84.6*
Cc1cnc(NC(=O)Nc2ccccc2)c(C)n1	9.0	-1.3	10.0	58.6*	-2.3	-38.8	-4.7	-3.2
CCCCn1c(-c2ccc(F)c(F)c2)nc2cc3[nH]c(=O)c(C(C)C)nc3cc21	17.0	9.9	12.7	51.9*	-1.4	11.8	113.3*	92.1*
CC(=O)NC(Cc1ccc(C)cc1)C(=O)NC1CCN(S(=O)(=O)c2ccccc2)CC1 (stereo unspecified)	9.8	-2.6	-11.2	1.5	-2.3	-4.9	.	.
Cc1ccc(Oc2ccc(NC(=O)CSc3n[nH]c(N)n3)cc2)cc1	11.3	1.5	8.2	31.6*	-2.4	-3.6	-0.8	-3.0
COC(=O)CC(=O)CSc1nc2c(cc1C#N)CCCCC2	15.6	.	-1.0	39.1*	-3.4	-24.8	140.7*	97.8*
COc1ccc(Cn2cc(Cn3c4ccccc4c(=O)n3C(C)C)nn2)cc1	.	.	.	104.7*	.	-15.3	76.9*	55.1*
CCOC(=O)c1sc2nc(C)nc(NCCc3ccc(S(N)(=O)=O)cc3)c2c1C	4.2	.	36.0	35.5*	-0.8	-18.0	95.6*	77.9*
Cc1c(NC(=O)C(C)C)cccc1-c1nc2ncccc2o1	8.6	-1.4	4.4	28.7*	-0.7	-10.5	-7.4	-7.5
CCc1cc(=O)n2[nH]c(C)c(-c3ccccc3OC)c2n1	4.8	-0.3	6.6	5.7	3.1	1.7	.	.
SMILES	GDH-TPI counter-1	RecA intein inh	VHR inh abs	Mtb FBA inh	SARS 3CLpro inh	CCHF vOTU inh	Mtb FBA confirm	GDH-TPI counter-2	others
CCCc1nc2ccc(C)cn2c1Cc1cccc(F)c1	.	.	.	28.2*	.	5.9	42.9*	30.8*
CCOC(=O)COc1nc(-c2ccco2)cc(-c2ccco2)c1C#N	14.6	-1.0	-0.1	79.8*	2.0	-123.7	15.7	14.2*
O=C1c2[nH]nc(-c3ccccc3)c2C(c2cccc(C(F)(F)F)c2)N1c1ccccc1 (stereo unspecified)	.	.	.	.	.	14.9	.	.
Cc1nn(Cc2ccccc2Cl)c2sc(C(=O)Nc3ccccc3N3CCOCC3)cc12	14.8	1.7	4.4	97.4*	6.4	3.2	71.8*	63.6*
Cc1cc(-c2nc3ccccc3o2)c2ccccc2n1	23.4	4.1	17.7	33.6*	-2.5	-0.2	14.9	-2.2	GDH-TPI DR=5.72*
COc1ccc(OC)c(/C=C/C(=O)N2CCN(S(=O)(=O)c3ccc(C)cc3C)CC2)c1	12.5	.	.	29.4*	.	-32.1	-1.5	-3.1
Cc1c(C)c2ccc(OCC(=O)NCc3ccccn3)cc2oc1=O	2.4	-0.5	11.4	81.1*	-0.1	-37.5	+	+
Cc1c(C)c2c(OCC(=O)N3CCC(C(=O)NCC(C)C)CC3)cc3c(c2oc1=O)CCC(C)(C)O3	7.8	-0.2	-7.2	51.2*	-0.1	.	-3.9	-0.2
CCOc1ccc(NC(=O)CN(C)C(=O)c2cc(C)oc2C)cc1OCC	5.8	1.0	.	0.9	.	-3.4	.	.
COc1ccc(C2=NN(CC(=O)NCC(OC)OC)C(=O)CC2)cc1	-1.4	-0.1	17.0	1.1	4.0	-5.4	.	.
CC(Oc1ccc2c3c(c(=O)oc2c1)CCCC3)C(=O)NCc1ccccn1 (stereo unspecified)	12.0	-1.4	-14.4	79.5*	0.9	-8.9	31.4*	16.1*
CCN(CC)C(=O)c1ccc2nc3ccccc3nc2c1	11.3	-0.2	37.2	-1.6	-3.3	-2.6	.	.
O=C(CN1CCCCC1)Nc1nnc(-c2ccccc2)s1	2.6	-2.6	23.2	-0.9	4.8	5.7	.	.
Cn1ccc2c(-c3ccc4[nH]ccc4c3)cc3c(c21)C1CCC3O1 (stereo unspecified)	.	.	.	47.4*	.	-9.1	57.0*	38.5*
CCCCNc1c(-c2ccc(OC)c(SC(C)CC)c2)nc2ccc(C)cn12 (stereo unspecified)	-2.2	.	.	40.8*	.	0.7	74.1*	86.9*
O=C1CN(Cc2ccccc2)C(=NCc2ccco2)S1	3.3	10.4	-5.0	27.8*	-0.5	-11.5	183.8*	162.8*
Cc1nnc(-n2cccc2)s1	.	.	.	.	.	-1.3	.	.
CCN1CCN(CCCNC(=O)Cn2nc(C)n3nc(-c4ccccc4)cc3c2=O)CC1	-14.7	-3.8	9.1	-0.7	1.7	2.6	.	.
CCN(CC(=O)NCc1cccs1)C(=O)CCC(=O)c1ccc(F)cc1	-6.3	0.1	.	-0.7	.	1.4	.	.
O=S(=O)(Nc1ccc(-c2cnco2)cc1)c1ccccc1	-6.4	0.7	9.5	0.5	-0.8	-10.9	.	.

Screens from PubChem.
